From PubChem BioAssay AID651692 (Broad Institute, 2012)
Entries with a potency or affinity are not part of this list. Unmarked numbers belong to inactive results.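 The calls were made as follows: active = fitted half-maximal concentration for loss of cell signal no higher than twice the top valid tested concentration; inconclusive = flat curve at 30 to 70% inhibition, or poor fit; inactive = flat within 30%, signal rise, or potency above limit.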

Experiment: MDA-MB-231 cell growth inhibition, dose response, cytotoxicity control for RAD54 inhibitor project, CellTiter-Glo luminescence, cherry-pick (AID 651692);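 also: 0% = median of sample compound wells and -100% = staurosporine control wells; more negative values mean stronger loss of viable cell signal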
Details: MDA-MB-231 viability, 24 h; series mostly up to 26 µM; activity change, negative = growth inhibition: at the top concentration

SMILES | activity change, negative = growth inhibition [%]
CCOc1ccc2nc(C)cc(Nc3ccc4c(c3)OCCO4)c2c1 | -23.8
c1ccc(-c2cc(NCCN3CCCCC3)c3ccccc3n2)cc1 | -16.1
CN(C)CCN(C(=O)c1ccc2c(c1)OCCO2)c1nc2c(Cl)cccc2s1 | 3.6
CN(C)CCNC(=O)c1cccc(-c2cnc3c(NC=O)cc(-c4cccs4)cn23)c1 | 5.06
CCNC(=O)c1cc2c(=O)n3cccc(C)c3nc2n(CCc2ccccc2)c1=N | -8.42
Cc1cc(C)c2c(c1)c1nnc(SCCN3CCCCC3)nc1n2C | -8.21
O=C(COc1ccc2c(c1)oc(=O)c1ccccc12)NCCCN1CCOCC1 | 4.58
CCCN(CCC)CCCNC(=S)Nc1ccc2nc(N3CCCC3)cc(C)c2c1 | -3.41
CCN(CC)CC(O)c1ccc2ccc3ccc(O)cc3c2c1 (centres undefined) | -4.8
COc1cccc(-c2cnc3c(NC(C)=O)cc(-c4cccc(C(=O)NCCN(C)C)c4)cn23)c1 | -22.6
COc1ccc(-c2nc(C(=O)NCCCN3CCOCC3)cc3c2[nH]c2ccccc23)cc1OC | -13.7
CCCN1CCN(CCCNC(=S)Nc2ccc3nc(N4CCN(CC)CC4)cc(C)c3c2)CC1 | 3.59
CCN(CC)CCCNC(=O)c1ccc2c3n(nc2c1)-c1ccc(Cl)cc1CO3 | 9.21
CC(=O)Nc1ccc2cc3ccc(NC(C)=O)cc3nc2c1 | -1.22
COc1cccc(-c2nc(NCCN3CCOCC3)c3ccccc3n2)c1O | 0.284
CCCCN(CC)CCCNC(=O)c1cc2c(-c3ccc(OC)c(OC)c3)nn(C)c2s1 | 5.82
CCN1CCN(c2cc(C)c3cc(NC(=S)N4CC(C)CC(C)C4)ccc3n2)CC1 (centres undefined) | -2.48
c1ccc2c(c1)oc1c(Nc3ccc(CN4CCOCC4)cc3)ncnc12 | 2.94
CN1CCC[C@H]1CCNc1ccc2c(=O)c3ccccc3n(C)c2c1 | 3.73
CN(C)CCNC(=O)c1cccc(-c2cnc3c(NC=O)cc(-c4ccccc4F)cn23)c1 | -5.66

SMILES | activity change, negative = growth inhibition [%]
COc1cc(NC(=O)c2cccnc2Sc2ccc(C)c(C)c2)cc(OC)c1OC | 8.68
c1cc2c3c(cccc3c1)C(N1CCCCC1)=N2 | 4.52
Cc1cc(Nc2ccc3c(c2)OCCO3)c2cccc(C)c2n1 | -8.03
CCOC(=O)c1c(NC(=O)c2ccc(S(=O)(=O)N3CCOCC3)cc2)sc2c1CCN(C(C)C)C2 | -3.25
CCN(CC)CCNC(=O)c1cc2c(=O)n(C)c3ccccc3c2n1C | -9.16
CN(C)CCCNc1nc2cc(-c3ccccc3)sc2c(=O)n1C | -7.78
COc1cccc(-c2cc3nc(NCCN4CCCC4)n(C)c(=O)c3s2)c1 | -7.44
Cc1cccn2c(=O)c3cc(C(=O)NCC4CCCO4)c(=N)n(C4CCCCC4)c3nc12 (centres undefined) | 9.09
CCOC(=O)c1cnc2c(C)cccc2c1NCCCN1CCOCC1 | 0.77
O=C(NCCCN1CCOCC1)c1cnn2c(-c3ccccc3)cc(-c3ccccc3)nc12 | -10.7
O=C(Nc1nnc(COc2ccc(F)cc2)s1)c1ccco1 | 8.23
COc1cccc(-c2cc(NC=O)c3ncc(-c4cccc(C(=O)NCCN(C)C)c4)n3c2)c1 | -5.61
O=C(CN1CCCC1)Nc1ccc(-c2nc3cc(NC(=O)CN4CCCC4)ccc3o2)cc1 | -7.28
CCN(CC)CCNc1nc(SC)nc2sc3c(c12)CCN(C)C3 | -3.77
CCN(CC)CCCNc1nc2cc(OC)c(OC)cc2c2nc(-c3ccccc3)nn12 | -12.7
COc1cc2nc(N(C)C)nc(N)c2cc1OC | 0.925
Cn1c(C(=O)NCCN2CCCCCC2)cc2c(=O)n(C)c3ccccc3c21 | 1.73
CC(C)N1CCc2c(sc(NC(=O)c3ccc(C(=O)c4ccccc4)cc3)c2C(N)=O)C1 | -13.8
COc1cc(OC)c2nc(C)c3c(c2c1)N(c1ccc(O)cc1)CC3 | 6.2
